Where “and” joins values, the source holds several entries; their conditions need not be identical. Identical values can stand only once. Records with an inconclusive call do not appear. The source holds several records for some structures; these can differ, active in one and inactive in another. Calls of active or inactive are those of the source. The calls were made as follows, unless noted: active = hit-call score of the fitted dose curve at least 0.9, where 1 is the maximum; inconclusive = response in the unintended direction; inactive = score below 0.9.

For seven compounds, AC50 and outcome results are on record in PubChem BioAssay (EPA / NIEHS).

Experiment [1] has as its target human Peroxisome Proliferator-activated Receptor alpha (PPARa), PPARA (gene 5465) (UniProt Q07869). Briefly: ATG_PPARa_TRANS: Attagene TRANS-FACTORIAL HepG2 Assay for human Peroxisome Proliferator-activated Receptor alpha (PPARa) (AID 2283001).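 As to AC50: potency for gain of reporter signal over DMSO so agonist or activator.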 The essentials:
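Transient HepG2 transfection, GAL4-UAS reporters, NR-Gal4 chimeras; 24 h compound exposure. Readout: reporter transcripts by RT-PCR, 6-FAM primer extension, HpaI digest, capillary electrophoresis. Positive direction vs DMSO baseline.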

Read-out in experiment [2]: Intercellular Adhesion Molecule 1 (ICAM1), ICAM1 (gene 3383)
Briefly: BSK_3C_ICAM1: BioMAP Diversity Plus: 3C Assay for Intercellular Adhesion Molecule 1 (ICAM1) Biomarker Activity (AID 2283003; active = hit-call score of the fitted dose curve at least 0.9, where 1 is the maximum; inactive = score below 0.9). Particulars: primary human endothelial cells (HUVEC); actives raise or lower the signal. An outline of the steps: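 Using DMSO as baseline, bidirectional curve fitting was applied to ICAM-1 ELISA signals from HUVEC in the 3C system, measured 24 h after compound addition.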

Experiment [3] has as its target human Retinoic Acid Receptor beta (RARb), RARB (gene 5915) (UniProt P10826). As to the kind of experiment: ATG_RARb_TRANS: Attagene TRANS-FACTORIAL HepG2 Assay for human Retinoic Acid Receptor beta (AID 2283004). An outline of the steps: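 Transient transfection of HepG2 with multiple reporter units → chemical dosing, 24 h → total RNA isolation → RT with oligo(dT) → reporter-specific PCR, 6-FAM primer extension, HpaI digest → capillary electrophoresis. Positive direction vs DMSO control.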

Experiment [4] can be described thus: BSK_3C_Proliferation: Cell Proliferation Assessment in the BioMAP Diversity Plus: 3C Assay (AID 2283006; active = hit-call score of the fitted dose curve at least 0.9, where 1 is the maximum; inactive = score below 0.9;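 as to AC50: potency may reflect either rise or fall in cell number versus DMSO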). Particulars: primary human endothelial cells (HUVEC). An outline of the steps: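 Measured here: sulforhodamine B (0.1%) staining of TCA-fixed sub-confluent umbilical vein endothelial cultures 48 h post-dosing, absorbance 560 nm. DMSO served as negative control and baseline; both signal gain and loss were modelled.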

The target of experiment [5] is Peroxisome proliferator-activated receptor gamma (Homo sapiens) (UniProt P37231). Briefly: ATG_PPARg_TRANS: Attagene TRANS-FACTORIAL HepG2 Assay for human Peroxisome Proliferator-activated Receptor-gamma (PPARg) (AID 2283007). An outline of the steps: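 After 24 h of chemical exposure, transfected HepG2 cells carrying PPARγ-Gal4 chimera reporter constructs are lysed for RNA. Reporter transcripts are measured by RT-PCR and capillary electrophoresis with fluorescent labelling, and gain of signal is fitted versus DMSO.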
Peroxisome proliferator-activated receptor gamma (Homo sapiens), sequence (P37231 whole entry, looked up, the tested form may be a part): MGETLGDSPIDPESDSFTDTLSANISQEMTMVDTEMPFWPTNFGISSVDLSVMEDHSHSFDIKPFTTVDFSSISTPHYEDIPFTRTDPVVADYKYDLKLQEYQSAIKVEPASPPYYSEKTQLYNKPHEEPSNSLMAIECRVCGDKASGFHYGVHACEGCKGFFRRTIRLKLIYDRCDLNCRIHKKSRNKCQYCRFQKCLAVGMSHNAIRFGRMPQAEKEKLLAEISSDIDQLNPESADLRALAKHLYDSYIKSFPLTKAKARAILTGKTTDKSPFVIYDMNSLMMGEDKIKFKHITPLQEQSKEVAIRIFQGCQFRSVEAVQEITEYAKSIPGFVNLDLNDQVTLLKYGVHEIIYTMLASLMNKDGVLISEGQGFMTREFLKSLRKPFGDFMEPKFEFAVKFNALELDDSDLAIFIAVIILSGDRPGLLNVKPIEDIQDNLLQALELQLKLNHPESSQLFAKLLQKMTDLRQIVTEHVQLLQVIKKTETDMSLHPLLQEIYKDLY

The target in experiment [6] is Nuclear receptor subfamily 1 group I member 2 (Homo sapiens) (UniProt O75469). Briefly: ATG_PXR_TRANS: Attagene TRANS-FACTORIAL HepG2 Assay for human Pregnane X Receptor (PXR) (AID 2283008). An outline of the steps:
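Transactivation by exogenous PXR–GAL4 fusion measured as reporter transcript induction after 24 h compound treatment of transfected human HepG2 cells. Read-out via RT-PCR and capillary electrophoresis of labelled fragments, fitted upward relative to DMSO.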

The target of experiment [7] is Retinoic acid receptor RXR-alpha (Homo sapiens) (UniProt P19793). Briefly: ATG_RXRa_TRANS: Attagene TRANS-FACTORIAL HepG2 Assay for human Retinoid X Receptor alpha (RXRa) (AID 2283012). The essentials: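 Chimeric NR-GAL4 trans-activation in HepG2, 24 h treatment; reporter transcripts quantified by fluorescence on capillary electrophoresis, analysed for upward change from DMSO.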
Retinoic acid receptor RXR-alpha (Homo sapiens), sequence (P19793 whole entry, looked up, the tested form may be a part): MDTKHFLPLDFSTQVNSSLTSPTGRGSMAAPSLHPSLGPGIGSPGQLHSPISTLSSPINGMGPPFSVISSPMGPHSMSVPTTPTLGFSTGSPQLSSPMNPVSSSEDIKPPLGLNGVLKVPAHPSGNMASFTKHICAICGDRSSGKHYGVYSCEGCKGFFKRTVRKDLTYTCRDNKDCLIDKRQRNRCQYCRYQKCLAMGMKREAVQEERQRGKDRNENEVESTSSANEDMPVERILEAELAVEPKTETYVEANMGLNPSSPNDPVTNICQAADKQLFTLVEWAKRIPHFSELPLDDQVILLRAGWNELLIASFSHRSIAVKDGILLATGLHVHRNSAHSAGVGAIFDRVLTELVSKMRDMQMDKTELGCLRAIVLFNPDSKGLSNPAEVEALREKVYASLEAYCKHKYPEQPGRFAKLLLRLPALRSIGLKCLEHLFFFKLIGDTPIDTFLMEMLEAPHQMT

In experiment [8] the target is human Retinoid X Receptor beta (RXRb), RXRB (gene 6257) (UniProt P28702). As to the kind of experiment: ATG_RXRb_TRANS: Attagene TRANS-FACTORIAL HepG2 Assay for human Retinoid X Receptor beta (RXRb) (AID 2283013). An outline of the steps: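 After a 24 h incubation with test chemical, transfected HepG2 cells carrying NR-Gal4 fusions and GAL4-UAS reporter transcription units yield RNA whose reporter cDNA is FAM-labelled, HpaI-cut and sized by capillary electrophoresis; increases over DMSO are scored.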
human Retinoid X Receptor beta (RXRb), RXRB (gene 6257), sequence (P28702 whole entry, looked up, the tested form may be a part): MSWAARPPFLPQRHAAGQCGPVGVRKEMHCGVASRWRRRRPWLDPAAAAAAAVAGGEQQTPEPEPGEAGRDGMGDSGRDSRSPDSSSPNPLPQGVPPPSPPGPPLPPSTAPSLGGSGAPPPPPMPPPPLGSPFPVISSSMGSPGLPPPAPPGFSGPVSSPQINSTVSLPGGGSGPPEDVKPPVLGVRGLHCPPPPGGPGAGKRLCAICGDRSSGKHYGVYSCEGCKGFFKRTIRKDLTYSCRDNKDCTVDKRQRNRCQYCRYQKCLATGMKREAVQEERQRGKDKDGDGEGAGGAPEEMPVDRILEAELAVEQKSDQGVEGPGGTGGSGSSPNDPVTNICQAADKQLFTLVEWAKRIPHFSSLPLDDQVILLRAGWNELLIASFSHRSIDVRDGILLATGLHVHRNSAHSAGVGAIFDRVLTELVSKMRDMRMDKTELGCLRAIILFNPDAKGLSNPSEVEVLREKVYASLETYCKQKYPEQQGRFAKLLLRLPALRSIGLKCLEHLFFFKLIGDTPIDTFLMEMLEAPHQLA

Read-out in experiment [9]: E-selectin (Homo sapiens) (UniProt P16581)
As to the kind of experiment: BSK_3C_Eselectin: BioMAP Diversity Plus: 3C Assay for Eselectin Biomarker Activity (AID 2283015; active = hit-call score of the fitted dose curve at least 0.9, where 1 is the maximum; inactive = score below 0.9;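 also: cell surface E-selectin protein quantified by ELISA 24 h after dosing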). Particulars: primary human endothelial cells (HUVEC); actives raise or lower the signal. An outline of the steps: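 ELISA read-out of E-selectin on endothelial monolayers after 24 h chemical treatment. Human umbilical vein primary cells served as the system, with DMSO defining baseline activity for bidirectional fitting.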

Read-out in experiment [10]: Interleukin-1 alpha (IL1a), IL1A (gene 3552)
Briefly: BSK_BE3C_IL1a: BioMAP Diversity Plus: BE3C Assay for Interleukin-1 alpha (IL1a) Biomarker Activity (AID 2283016; active = hit-call score of the fitted dose curve at least 0.9, where 1 is the maximum; inactive = score below 0.9). The following applies: primary human bronchial epithelial cells; actives raise or lower the signal. The essentials: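 Measured in human lung primary bronchial epithelial cells: IL-1a by ELISA at 24 h after dosing, with bidirectional fitting against DMSO.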

Read-out in experiment [11]: Monocyte Chemoattractant Protein-1 (MCP1), CCL2 (gene 6347)
As to the kind of experiment: BSK_3C_MCP1: BioMAP Diversity Plus: 3C Assay for Monocyte Chemoattractant Protein-1 (MCP1) Biomarker Activity (AID 2283017; active = hit-call score of the fitted dose curve at least 0.9, where 1 is the maximum; inactive = score below 0.9). The following applies: primary human endothelial cells (HUVEC); actives raise or lower the signal. An outline of the steps: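 ELISA read-out of MCP-1 from human umbilical vein endothelial cell cultures harvested 24 h post-dosing. Gain or loss of signal was fitted relative to DMSO.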

Read-out in experiment [12]: Monocyte Chemoattractant Protein-1 (MCP1), CCL2 (gene 6347)
As to the kind of experiment: BSK_4H_MCP1: BioMAP Diversity Plus: 4H Assay for Monocyte Chemoattractant Protein-1 (MCP1) Biomarker Activity (AID 2283018; active = hit-call score of the fitted dose curve at least 0.9, where 1 is the maximum; inactive = score below 0.9). Particulars: primary human endothelial cells (HUVEC); actives raise or lower the signal. The essentials: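 Primary human umbilical vein endothelium is exposed to chemical for 24 h before MCP-1 is assayed by ELISA. Concentration-response fitted bidirectionally relative to DMSO.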

Read-out in experiment [13]: Human Leukocyte Antigen - DR isotype (HLADR), HLA-DRA (gene 3122)
As to the kind of experiment: BSK_3C_HLADR: BioMAP Diversity Plus: 3C Assay for Human Leukocyte Antigen - DR isotype (HLADR) Biomarker Activity (AID 2283019; active = hit-call score of the fitted dose curve at least 0.9, where 1 is the maximum; inactive = score below 0.9). The following applies: primary human endothelial cells (HUVEC); actives raise or lower the signal. The essentials: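 ELISA readout of surface HLA-DR on human umbilical vein endothelium, taken 24 h after chemical treatment. Gain- and loss-of-signal were both fitted relative to DMSO.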

Read-out in experiment [14]: Interleukin-8 (IL8), CXCL8 (gene 3576)
Briefly: BSK_3C_IL8: BioMAP Diversity Plus: 3C Assay for Interleukin-8 (IL8) Biomarker Activity (AID 2283020; active = hit-call score of the fitted dose curve at least 0.9, where 1 is the maximum; inactive = score below 0.9). Particulars: primary human endothelial cells (HUVEC); actives raise or lower the signal. An outline of the steps: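 Using DMSO-treated wells as the baseline, bidirectional curve fitting was applied to ELISA-measured IL-8 from human umbilical vein endothelial cultures sampled 24 h after compound addition.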

Read-out in experiment [15]: Monokine induced gamma interferon (MIG), CXCL9 (gene 4283)
As to the kind of experiment: BSK_3C_MIG: BioMAP Diversity Plus: 3C Assay for Monokine induced gamma interferon (MIG) Biomarker Activity (AID 2283021; active = hit-call score of the fitted dose curve at least 0.9, where 1 is the maximum; inactive = score below 0.9). Particulars: primary human endothelial cells (HUVEC); actives raise or lower the signal. An outline of the steps: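 ELISA-measured MIG in dosed HUVEC 3C cultures at 24 h, analysed by bidirectional fitting with DMSO defining baseline activity.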

Experiment [16] concerns the target human Vitamin D Receptor (VDR), VDR (gene 7421) (UniProt P11473). Briefly: ATG_VDR_TRANS: Attagene TRANS-FACTORIAL HepG2 Assay for human Vitamin D Receptor (VDR) (AID 2283022). The essentials: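 Steps: transfect HepG2 with GAL4-UAS-driven reporter constructs; dose compounds 24 h; isolate RNA, reverse-transcribe, PCR-amplify with 6-FAM-labelled primer extension and HpaI digestion; quantify fragments by capillary electrophoresis relative to DMSO.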

For experiment [17], the target named is human Thyroid Receptor alpha (THRa1), THRA (gene 7067) (UniProt P10827). As to the kind of experiment: ATG_THRa1_TRANS: Attagene TRANS-FACTORIAL HepG2 Assay for human Thyroid Receptor alpha (THRa1) (AID 2283014). The essentials:
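Reporter transcript induction, read by capillary electrophoresis of 6-FAM-labelled RT-PCR products, reflects activity of a transfected THRa1-Gal4 fusion in HepG2 liver cells. Cells were dosed for 24 h; activity was fitted in the positive direction against DMSO.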

The target of experiment [18] is human RAR-related Orphan Receptor beta (RORb), RORB (gene 6096) (UniProt Q92753). Briefly: ATG_RORb_TRANS: Attagene TRANS-FACTORIAL HepG2 Assay for human RAR-related Orphan Receptor beta (RORb) (AID 2283010). The essentials: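 Multiplexed transcription-factor reporter assay: HepG2 cells transiently carrying NR-Gal4/GAL4-UAS constructs, 24 h treatment, mRNA quantified by RT-PCR plus capillary electrophoresis fluorescence; activity scored as induction over DMSO.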
human RAR-related Orphan Receptor beta (RORb), RORB (gene 6096), sequence (Q92753 whole entry, looked up, the tested form may be a part): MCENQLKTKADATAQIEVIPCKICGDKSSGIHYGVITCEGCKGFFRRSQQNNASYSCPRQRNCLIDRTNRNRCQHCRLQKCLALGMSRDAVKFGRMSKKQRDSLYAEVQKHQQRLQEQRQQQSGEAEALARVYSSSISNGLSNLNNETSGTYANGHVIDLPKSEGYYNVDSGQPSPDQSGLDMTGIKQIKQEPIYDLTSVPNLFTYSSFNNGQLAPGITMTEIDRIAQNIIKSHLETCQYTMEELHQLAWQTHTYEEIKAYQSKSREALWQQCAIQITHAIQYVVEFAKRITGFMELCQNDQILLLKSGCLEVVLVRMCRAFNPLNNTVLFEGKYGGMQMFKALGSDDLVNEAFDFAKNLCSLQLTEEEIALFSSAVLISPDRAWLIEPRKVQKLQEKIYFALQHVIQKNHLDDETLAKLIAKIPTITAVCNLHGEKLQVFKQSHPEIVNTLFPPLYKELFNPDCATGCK

human Thyroid Receptor alpha (THRa1), THRA (gene 7067), sequence (P10827 whole entry, looked up, the tested form may be a part): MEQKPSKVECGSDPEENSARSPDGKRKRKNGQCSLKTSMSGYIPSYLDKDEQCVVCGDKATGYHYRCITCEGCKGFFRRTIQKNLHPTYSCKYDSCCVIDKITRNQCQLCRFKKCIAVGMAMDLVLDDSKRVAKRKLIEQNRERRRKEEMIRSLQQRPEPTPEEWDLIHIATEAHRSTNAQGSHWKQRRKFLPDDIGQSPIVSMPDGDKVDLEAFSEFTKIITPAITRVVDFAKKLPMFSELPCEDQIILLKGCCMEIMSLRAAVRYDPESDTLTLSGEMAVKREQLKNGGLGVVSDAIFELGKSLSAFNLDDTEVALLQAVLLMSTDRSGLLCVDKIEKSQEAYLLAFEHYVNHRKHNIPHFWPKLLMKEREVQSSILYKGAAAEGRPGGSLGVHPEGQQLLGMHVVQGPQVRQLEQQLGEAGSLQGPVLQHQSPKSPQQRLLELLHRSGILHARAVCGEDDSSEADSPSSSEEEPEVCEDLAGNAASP
human Vitamin D Receptor (VDR), VDR (gene 7421), sequence (P11473 whole entry, looked up, the tested form may be a part): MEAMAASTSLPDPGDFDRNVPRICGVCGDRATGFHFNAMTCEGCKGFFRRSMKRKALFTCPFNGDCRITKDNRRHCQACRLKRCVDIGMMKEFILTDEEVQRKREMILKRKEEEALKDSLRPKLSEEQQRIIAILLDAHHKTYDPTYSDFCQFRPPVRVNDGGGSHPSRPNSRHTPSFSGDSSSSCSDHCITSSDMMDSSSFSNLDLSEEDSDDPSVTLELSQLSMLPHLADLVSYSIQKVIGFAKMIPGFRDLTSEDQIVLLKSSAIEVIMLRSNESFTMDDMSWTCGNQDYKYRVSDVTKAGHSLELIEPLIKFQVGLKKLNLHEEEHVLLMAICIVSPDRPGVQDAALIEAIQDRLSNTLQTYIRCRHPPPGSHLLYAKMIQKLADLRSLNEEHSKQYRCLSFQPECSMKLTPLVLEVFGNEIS
Nuclear receptor subfamily 1 group I member 2 (Homo sapiens), sequence (O75469 whole entry, looked up, the tested form may be a part): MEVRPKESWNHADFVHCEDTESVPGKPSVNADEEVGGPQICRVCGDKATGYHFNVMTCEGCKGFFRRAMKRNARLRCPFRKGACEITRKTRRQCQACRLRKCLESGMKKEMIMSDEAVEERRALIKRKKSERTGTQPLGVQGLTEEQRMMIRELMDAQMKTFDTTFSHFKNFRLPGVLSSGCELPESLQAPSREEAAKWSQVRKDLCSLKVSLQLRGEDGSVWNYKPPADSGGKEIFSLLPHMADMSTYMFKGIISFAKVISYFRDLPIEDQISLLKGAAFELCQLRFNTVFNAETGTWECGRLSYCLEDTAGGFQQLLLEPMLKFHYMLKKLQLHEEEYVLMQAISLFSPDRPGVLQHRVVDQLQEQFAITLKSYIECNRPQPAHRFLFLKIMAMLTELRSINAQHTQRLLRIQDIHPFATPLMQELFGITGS
E-selectin (Homo sapiens), sequence (P16581 whole entry, looked up): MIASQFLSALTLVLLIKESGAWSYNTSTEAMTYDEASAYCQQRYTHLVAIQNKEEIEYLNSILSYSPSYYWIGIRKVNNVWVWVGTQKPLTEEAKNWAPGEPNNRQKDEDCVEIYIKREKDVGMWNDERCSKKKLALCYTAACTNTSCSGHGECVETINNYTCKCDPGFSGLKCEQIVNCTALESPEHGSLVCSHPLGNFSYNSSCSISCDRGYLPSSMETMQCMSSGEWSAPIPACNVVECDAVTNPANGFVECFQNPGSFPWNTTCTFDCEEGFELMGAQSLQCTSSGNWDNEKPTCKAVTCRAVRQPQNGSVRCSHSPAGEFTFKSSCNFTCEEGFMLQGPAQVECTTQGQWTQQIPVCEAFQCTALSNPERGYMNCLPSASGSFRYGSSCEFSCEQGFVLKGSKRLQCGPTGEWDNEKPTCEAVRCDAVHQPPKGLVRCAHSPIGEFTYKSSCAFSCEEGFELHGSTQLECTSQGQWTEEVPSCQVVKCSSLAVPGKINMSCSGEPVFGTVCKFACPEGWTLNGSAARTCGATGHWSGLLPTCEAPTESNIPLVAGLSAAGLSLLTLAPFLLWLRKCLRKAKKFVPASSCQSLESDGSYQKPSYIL
human Peroxisome Proliferator-activated Receptor alpha (PPARa), PPARA (gene 5465), sequence (Q07869 whole entry, looked up, the tested form may be a part): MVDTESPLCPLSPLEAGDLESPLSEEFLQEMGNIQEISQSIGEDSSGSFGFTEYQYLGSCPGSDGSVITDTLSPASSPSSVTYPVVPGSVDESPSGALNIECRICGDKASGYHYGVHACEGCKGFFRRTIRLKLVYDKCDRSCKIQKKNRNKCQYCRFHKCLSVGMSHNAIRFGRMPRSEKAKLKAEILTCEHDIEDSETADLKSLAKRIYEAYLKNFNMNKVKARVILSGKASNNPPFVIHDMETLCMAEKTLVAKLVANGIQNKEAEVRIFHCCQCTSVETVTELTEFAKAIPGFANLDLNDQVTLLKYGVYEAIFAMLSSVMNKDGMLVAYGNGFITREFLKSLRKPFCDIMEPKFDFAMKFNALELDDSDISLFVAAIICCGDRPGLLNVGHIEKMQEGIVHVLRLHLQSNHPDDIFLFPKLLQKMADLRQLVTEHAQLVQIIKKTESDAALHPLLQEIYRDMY
human Retinoic Acid Receptor beta (RARb), RARB (gene 5915), sequence (P10826 whole entry, looked up): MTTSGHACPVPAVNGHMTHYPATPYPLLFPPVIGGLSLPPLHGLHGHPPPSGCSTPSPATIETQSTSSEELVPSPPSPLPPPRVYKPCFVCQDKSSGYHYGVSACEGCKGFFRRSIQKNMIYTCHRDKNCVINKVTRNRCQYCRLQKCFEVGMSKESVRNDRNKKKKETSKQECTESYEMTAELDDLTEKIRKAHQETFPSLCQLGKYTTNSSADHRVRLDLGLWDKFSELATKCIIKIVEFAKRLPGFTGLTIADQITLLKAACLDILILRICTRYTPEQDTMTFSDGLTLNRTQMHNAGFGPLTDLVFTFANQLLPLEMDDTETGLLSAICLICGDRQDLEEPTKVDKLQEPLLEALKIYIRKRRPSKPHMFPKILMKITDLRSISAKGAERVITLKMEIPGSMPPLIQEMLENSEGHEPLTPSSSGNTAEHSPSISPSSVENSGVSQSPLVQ

By AC50 is commonly meant the concentration at which the activity in the assay is half-maximal. Regarding `CC(C)(O)c1ccc(CNC(=O)c2cccnc2Oc2ccc3nonc3c2)cc1`, the AC50 was 1.08 µM (active) in experiment [1], 27 µM (active) in experiment [5] and 10.5 µM (active) in experiment [6]. In addition, the result in experiment [2], in [3], in [4], in experiment [7], in experiment [8] and in experiment [9] was inactive. Also, the outcome in [10], in experiment [11], in experiment [12], in experiment [13], in experiment [14] and in experiment [15] was inactive. Also, in experiment [16], the result was inactive.
For `CCCOC(=O)c1cc(O)c(O)c(O)c1`, the AC50 is 27.7 µM (active) in experiment [1], 10.5 µM (active) in experiment [4] and 31.8 µM (active) in experiment [5]. For the same compound, the outcome in [2], in experiment [6], in [8], in experiment [17], in experiment [9] and in experiment [10] was inactive. Also, the result in experiment [11], in experiment [12], in [13] and in [16] was inactive.
On to `Cc1ccc(C(C)C)cc1`, for which the result in [1], in experiment [2], in experiment [3], in [4], in experiment [6] and in experiment [8] was inactive. The call in [17], in experiment [9], in experiment [10], in experiment [11], in [12] and in [13] was inactive. In addition, the outcome in [14], in [15] and in [16] was inactive.
For the compound `CCCCCc1ccc(N)cc1`, the result in experiment [1], in experiment [2], in experiment [5], in experiment [6], in experiment [7] and in [8] was inactive. Moreover, the result in experiment [17], in [9], in experiment [10], in experiment [11], in experiment [12] and in experiment [15] was inactive. The outcome in [16] was inactive. Besides, the AC50 was 6.3 µM (active) in experiment [4]; 100 µM (active) and 34 µM (active) in experiment [5]; 14.5 µM (active) in experiment [13].
For `CCCCOC(=O)c1ccc(O)cc1`, the result in experiment [1], in experiment [2], in [4], in experiment [5], in experiment [6] and in [7] was inactive. Also, the outcome in experiment [8], in [17], in experiment [9], in [10], in experiment [11] and in [12] was inactive. Also, the outcome in experiment [13], in [14] and in experiment [16] was inactive. The AC50 is 39.9 µM (active) and 54 µM (active) and 27.3 µM (active) in experiment [5]; 26.9 µM (active) and 26.4 µM (active) in [8].
Consider `O=C(O)Cn1c(=O)n(Cc2ccc(Br)cc2F)c(=O)c2ccc(Cl)cc21`, for which the call in experiment [1], in experiment [2], in experiment [4], in experiment [7], in experiment [9] and in [10] was inactive. For the same compound, the outcome in experiment [11], in [12], in experiment [13], in experiment [14] and in experiment [16] was inactive. The AC50 is 6.18 µM (active) in experiment [5] and 11 µM (active) in [6].
As to `CCCCCCCCCC(=O)O`, the AC50 in experiment [1] is 29.1 µM (active); in [5] it was 29.2 µM (active) and 12.3 µM (active); in experiment [8] it was 30.2 µM (active) and 68.3 µM (active). In addition, the outcome in [2], in experiment [4], in experiment [6], in experiment [18], in [7] and in experiment [9] was inactive. The outcome in experiment [10], in experiment [11], in experiment [12], in experiment [13], in experiment [14] and in experiment [15] was inactive. Further, the compound was classed as inactive in experiment [16].
